Test results as given in PubChem BioAssay (NCI).
The panel holds about 83,000 compounds, 20% with a hit somewhere; the sample as a whole holds those more often.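 A percent growth of 40 corresponds to 60% growth inhibition; 0 means no net growth; -100 means all cells died. Active threshold: below 10.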 Active and inactive are the calls of the source.

Test system: HL-60(TB) leukemia
Experiment: NCI-60 one-dose screen, 48 h (100 = growth as untreated, 0 = no growth, -100 = all killed)
Conditions: 10 µM unless noted

Row | SMILES | growth
1 | c1ccc([Se]CCCN2CCN(CCC[Se]c3ccccc3)CC2)cc1 | 105% (inactive)
2 | CNc1ccc(CSc2ccc(C)cc2)cc1 | 11.8% (inactive)
3 | O=C1/C(=C/C(Cl)=C/c2ccccc2)SC(=S)N1CCc1ccc(O)cc1 | -7.15% (active)
4 | CCOc1cccc(/C=N/NC(=O)Cc2ccc(Nc3ccnc(C(F)(F)F)c3)cc2)c1O | 73.1% (inactive)
5 | Cn1cc(-c2nnc(-c3cn(C)c4ncccc34)s2)c2ccccc21 | 27.8% (inactive)
6 | Cn1cc(-c2ccc(F)c(C(F)(F)F)c2)nc1C1CCN(c2ncnc3[nH]ncc23)CC1 | 84.7% (inactive)
7 | CC(CN1CCCCC1)C(=O)c1ccccc1 (stereo not given) | 103% (inactive)
8 | COc1ccc2c(c1)Oc1nc(N)c(C#N)c(N)c1C2Sc1ccc(O)cc1 (stereo not given) | 9.8% (active)
9 | CN1[C@@H]2CC[C@H]1/C(=C\c1ccccc1)C1=C2[C@@H](c2ccccc2)C(C#N)=C(N)O1 | 60.4% (inactive)
10 | CN1CCc2c(sc3nc4n(-c5ccc(Cl)cc5)cnn4c(=O)c23)C1 | 105% (inactive)
11 | COc1ccc(OC)c(Nc2nc3nonc3nc2Nc2cc(OC)ccc2OC)c1 | 103% (inactive)
12 | N/C(=N\O)c1ncc(-c2ccc(C(F)(F)F)cc2)c(NC2CCCCCC2)n1 | -58.8% [100 µM] (active)
13 | O=C(Nc1ccc(-n2cc(-c3ccncc3)c(-c3ccc(O)c(Cl)c3)n2)cc1)c1ccc(Cl)c(Cl)c1 | 14.7% (inactive)
14 | CCOC(=O)C#Cc1c(C(=O)OCC)nnn1Cc1ccc([N+](=O)[O-])cc1 | 55.4% (inactive)
15 | COc1ccc(C2=C(Nc3ccc(C(=O)Nc4ccccc4)cc3)C(=O)N(C)C2=O)cc1 | 69.9% (inactive)
